GluA2 TARP mod – modulators of AMPA receptor GluA2-stargazin complexes; AID 1259245; calls only at 30 µM; 40,000 compounds, 3.5% hits; HEK293 GluA2+stargazin, membrane potential dye (FDSS), glutamate EC50; hits were called plate by plate, in both directions; O88602+P19491;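 active = any of four per-well response measures lying three or more SD from its plate-wide compound average, in either direction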
GIRK2 activator – Activators of human GIRK2-containing channels | HEK293 GIRK2/NPY4 cells, thallium flux fluorescence | AID 1259324 | activation (% efficacy), % for hits at 37.5 µM | 34,000 tested, under 10 active;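 active = primary screen hit, no activity in plain HEK293 cells, and in GIRK2-only cells above 5% efficacy rising with concentration; inactive = the rest, including fluorescent compounds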;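 note: efficacy is normalized control-subtracted fluorescence 15 s after thallium addition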
Calls only; i = inactive; nt = no result shown; + = active, no number. The sample as a whole holds a higher share of hits than the screen did.

SMILES	GluA2 TARP mod	GIRK2 activator
CC(C)c1ccc(NC(=O)C2CCN(c3cnc4ccccc4n3)CC2)cc1	i	i
COc1ccc(-c2cc3ccc4c(c3oc2=O)CN(CC2CCCO2)CO4)cc1 (centres undefined)	i	i
CC(=O)Nc1cccc(NC(=O)C(=O)NCCCN(C)C)c1	+	nt
Cc1cnn(C)c1C(=O)Nc1nc(-c2cccs2)cs1	nt	i
O=S(=O)(Nc1cccc(Cl)c1)c1cccc(F)c1	i	i
COc1cc(OC)c(NC(=O)Cn2nc3c(cc2=O)CCCC3)cc1Cl	+	i
CC(=O)C(C)n1c(-c2ccccc2)cn2c3c(=O)n(C)c(=O)n(C)c3nc12 (centres undefined)	i	i
CCOC(=O)c1sc2cccc(F)c2c1S(=O)(=O)Nc1cc(Cl)c(OC)cc1OC	+	nt
Cc1cc(C)n(CC2CCNCC2)n1	i	i
Cc1cc(C)n(-c2cc(C(C)C)nc3c(-c4ccccc4)c(C)nn23)n1	+	i
COC(=O)c1ccccc1-n1c(=O)c2ccccc2c2ccccc2c1=O	i	nt
Cc1cccc(S(=O)(=O)NCc2ccsc2)c1	i	i
COc1cc(C(=O)Nc2nnc(-c3ccccc3SC)o2)cc(OC)c1OC	i	i
Cc1nc(C)c(C(=O)N2CCN(c3ccc(N(C)C)nn3)CC2)s1	+	i
CN=C1SC(CC(=O)NCCCOC)C(=O)N1C (centres undefined)	i	nt
CCOC(=O)N1CCN(C(=O)CSc2ccc(NC(C)=O)nn2)CC1	nt	i
Cc1ccccc1Cn1c(C2CC(=O)N(C(C)(C)C)C2)nc2ccccc21 (centres undefined)	+	nt
N/C(=N\OC(=O)CSc1ccccc1)c1ccc(Br)cc1	i	nt
O=C(NCc1ccccc1Cl)C(=O)NCC1CCN(C(=O)COc2ccccc2)CC1	i	i
COc1cc(S(=O)(=O)Nc2cc(Cl)ccc2O)c(OC)cc1Cl	+	i
COc1ccc(CCNC(=O)NCC2(O)CCOCC2)cc1	i	i
Cc1ccc(C(=O)N2CCN(c3ncnc4c3nnn4-c3ccccc3)CC2)cc1C	i	nt
Cc1ccc(-c2nn(C)c(=O)c3ccccc23)cc1CNC(=O)c1cccs1	i	nt
O=C(NCCOc1ccc2nnc(-c3ccc(F)cc3)n2n1)NCc1ccccc1	i	i
COc1ccc(Cl)cc1C(=O)Nc1cc(C)nn1-c1nc(-c2cccs2)cs1	i	i
SMILES	GluA2 TARP mod	GIRK2 activator
COc1ccc(Cc2nnc(C3CCN(C(=O)/C=C/c4cccs4)CC3)s2)cc1	i	i
COc1cc(OC)cc(C(=O)Nc2nnc(-c3cc(C)n(C)n3)o2)c1	+	i
C=CCn1c(N/N=C/c2cccc(OC)c2O)nc2c1c(=O)n(C)c(=O)n2C	+	nt
COc1cccc(-n2c(C)cn3c4c(=O)n(CCc5ccccc5)c(=O)n(C)c4nc23)c1	i	nt
COc1ccc(NC(=O)CCc2csc(NC(=O)c3ccc[nH]c3=O)n2)c(OC)c1	i	i
COc1ccc(S(=O)(=O)N2CCC(C(=O)Nc3nc4c(s3)CC(C)CC4)CC2)cc1 (centres undefined)	i	i
CCOc1ccc2ccccc2c1C(=O)NCC1CCN(C(C)C)CC1	nt	i
CC(C)S(=O)(=O)c1cccc(C(=O)Nc2sc3c(c2C(N)=O)CCCC3)c1	i	i
CC(C)n1c(=O)c2nscc2n(CC(=O)Nc2ccc(Br)cc2)c1=O	+	i
Cc1noc(C)c1S(=O)(=O)NC1(c2nc(-c3cnccn3)no2)CCCCC1	i	i
CCOc1ccc(S(=O)(=O)NCC2CCN(C3CCCC3)CC2)cc1C	+	i
CC(C)CCN1C(=O)C(C)(C)COc2cc(NC(=O)COc3ccccc3)ccc21	i	nt
COc1ccc(CNC(=O)C(=O)NCC2CCN(Cc3ccco3)CC2)cc1	+	i
O=C(CN1CCN(c2ccc(F)c(F)c2)C1=O)NCCC(c1ccccc1)c1ccccc1	i	i
O=C(Cn1nc(S(=O)(=O)c2ccccc2)ccc1=O)Nc1ccc(Cl)cc1	+	i
O=C(NCc1ccccc1Cl)C(=O)NCC1CCN(Cc2ccco2)CC1	i	i
CCS(=O)(=O)c1ccc(CC(=O)N2CCN(c3nc4c(C)ccc(Cl)c4s3)CC2)cc1	+	nt
CN1CCN(n2c3c(c(SCC(=O)Nc4cccc5ccccc45)nc2=O)CCC3)CC1	i	i
COC(=O)c1sccc1S(=O)(=O)N1CCN(c2ccccc2F)CC1	+	nt
CCOC(=O)Cn1c(=O)c2c(nc3n2CCCN3C2CCCCC2)n(C)c1=O	i	nt
O=S(=O)(c1cccs1)N1CCC(c2nc(-c3ccc(Cl)cc3)no2)CC1	nt	i
Cc1ccc(C(CNC(=O)Cc2cccc3ccccc23)N(C)C)cc1 (centres undefined)	+	i
COc1ccc(OC)c(NC(=O)CSc2nc(=O)n(N3CCN(C)CC3)c3c2CCCC3)c1	i	i
Cc1ccc(C(=O)Nc2nnc(-c3cccs3)o2)cc1C	i	nt
Cc1cc(C)c(S(=O)(=O)N(C)c2ccc(Cl)cc2)cc1N(C)S(=O)(=O)c1ccccc1	+	nt
SMILES	GluA2 TARP mod	GIRK2 activator
COc1ccc(-n2c(C)nc3ccc(NC(=O)c4ccc(F)c(F)c4)cc3c2=O)cc1	+	nt
Cc1ccc(Nc2cc(C)nc(Nc3ccc(NC(=O)c4ccc5c(c4)OCO5)cc3)n2)cc1	i	nt
Cc1ccc(S(=O)(=O)NCC(c2cccs2)N(C)C)cc1 (centres undefined)	i	nt
COc1ccc(S(=O)(=O)NCCc2ccc(N(C)C)cc2)cc1Cl	+	nt
COC(=O)Cn1c(=O)c2c(nc3n(C4CCCCC4)c(C)c(C)n23)n(C)c1=O	i	nt
CSCCn1c(=NC(=O)c2ccn(C)n2)sc2cc3c(cc21)OCCO3	+	i
O=C(CSCc1ccccc1)N1CCN(Cc2nnnn2-c2ccc(F)c(F)c2)CC1	+	i
CNC(=O)CSc1nc2c(c(=O)[nH]c(=O)n2C)n1Cc1ccc(C)cc1	i	i
Cc1cccc(Nc2ccc(N3CCN(S(=O)(=O)c4c(C)noc4C)CC3)nn2)n1	+	i
O=C(NCCc1ccccc1)NCC1CCN(C(=O)COc2ccccc2)CC1	i	i
COc1ccc(NC(=O)C(=O)NCC2(O)CCOCC2)cc1	nt	i
COc1ccccc1-c1nnc(NC(=O)c2ccccc2)o1	i	nt
Cc1ccc(NC(=O)c2cc(-c3cccs3)nc3c2c(C)nn3C2CCS(=O)(=O)C2)cc1 (centres undefined)	+	i
COc1ccc(C)c2sc(N(CCN3CCOCC3)C(=O)c3ccc(Cl)cc3)nc12	i	nt
CC(C)(C)S(=O)(=O)c1ccc(NCc2ccc(Cl)cc2)nn1	nt	i
Cc1ccc(-c2nn(CCC(=O)N3CCN(Cc4ccccc4)CC3)c(=O)c3ccccc23)cc1	i	nt
Cc1ccc(N2CCN(c3ccc(S(=O)(=O)c4ccccc4)nn3)CC2)c(C)c1	i	i
COC(=O)Nc1ccc(S(=O)(=O)N2CCCC(C(=O)Nc3cccc(C(F)(F)F)c3)C2)cc1 (centres undefined)	i	nt
O=C(COc1ccc(Cl)cc1Cl)N/N=C\c1ccc2ncccc2c1	nt	i
CCCCOc1ccc(C(=O)Nc2nnc(-c3ccc(OC)c(OC)c3)o2)cc1	i	i
CC(C)N1CCc2c(sc(NC(=O)Cc3ccccc3)c2-c2nc3ccccc3s2)C1	i	nt
O=C(NCC1COC2(CCCCC2)O1)c1ccno1 (centres undefined)	nt	i
COc1ccc(CCNc2cc(C)nc3c(-c4ccccc4OC)cnn23)cc1OC	+	i
Cc1cc(C)c2nc(NC(=O)c3cc(C)no3)sc2c1	i	i
COc1ccc(NC(=S)N2CCN(c3ccc(F)cc3)CC2)c(OC)c1	i	i
CC(=O)Nc1ccc(C(=O)NCCNC(=O)Nc2cccs2)cc1	nt	i

High-throughput results (PubChem)
